Measured values reported in PubChem BioAssay (NCI).
About 83,000 compounds went through this panel and 20% of them were active in at least one assay; those are over-represented in the sample as a whole.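 96-well plates, one dose, 48 hours. Percent growth reported; active if below 10.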 The source made the active and inactive calls.

Key:
Assay in all cases: NCI-60 one-dose screen, 48 h (100 = growth as untreated, 0 = no growth, -100 = all killed)
Settings in all cases: 10 µM unless noted
NCI-H23 lung = tested on: NCI-H23 lung
NCI-H226 lung = tested on: NCI-H226 lung
NCI-H322M lung = tested on: NCI-H322M lung
HOP-62 NSCLC = tested on: HOP-62 NSCLC
NCI-H460 lung = tested on: NCI-H460 lung
HOP-92 NSCLC = tested on: HOP-92 NSCLC
NCI-H522 lung = tested on: NCI-H522 lung
A549/ATCC NSCLC = tested on: A549/ATCC NSCLC
786-0 renal = tested on: 786-0 renal
COLO 205 colon = tested on: COLO 205 colon

Measured: growth

Cc1ccc(O)c(Cc2ccccc2)c1
inactive: NCI-H23 lung 101% | NCI-H226 lung 106% | NCI-H322M lung 112% | HOP-62 NSCLC 96.2% | NCI-H460 lung 99% | HOP-92 NSCLC 52.7% | NCI-H522 lung 93.5% | A549/ATCC NSCLC 101% | 786-0 renal 107% | COLO 205 colon 111%

COc1ccc(/C=c2\c(=O)n(-c3ccccc3)c3nn4c(n23)=NNC42CCCCC2)cc1
inactive: NCI-H23 lung 92.7% | NCI-H226 lung 75.8% | NCI-H322M lung 96.3% | HOP-62 NSCLC 87.7% | NCI-H460 lung 101% | HOP-92 NSCLC 94.1% | NCI-H522 lung 90.3% | A549/ATCC NSCLC 104% | 786-0 renal 106% | COLO 205 colon 105%

Brc1cccc(-n2ncc3c(Nc4ccc(-c5nnc(-c6ccccc6)o5)cc4)ncnc32)c1
inactive: NCI-H23 lung 94.5% | NCI-H226 lung 90.2% | NCI-H322M lung 104% | HOP-62 NSCLC 89.6% | NCI-H460 lung 109% | HOP-92 NSCLC 104% | NCI-H522 lung 98.3% | A549/ATCC NSCLC 109% | 786-0 renal 104% | COLO 205 colon 107%

CCOCC(O)(c1ccc(Cl)cc1)c1ccc(Cl)cc1
inactive: NCI-H23 lung 95.1% | NCI-H226 lung 113% | NCI-H322M lung 93.9% | HOP-62 NSCLC 115% | NCI-H460 lung 107% | HOP-92 NSCLC 107% | NCI-H522 lung 89.4% | A549/ATCC NSCLC 83.2% | 786-0 renal 104% | COLO 205 colon 111%

O=C1C=CC(=O)N1CO
inactive: NCI-H23 lung 124% | NCI-H226 lung 113% | NCI-H322M lung 117% | HOP-62 NSCLC 115% | NCI-H460 lung 123% | HOP-92 NSCLC 120% | NCI-H522 lung 103% | A549/ATCC NSCLC 109% | 786-0 renal 113% | COLO 205 colon 149%

CCN(C(=O)Nc1cccc2ccccc12)c1ccccc1
inactive: NCI-H23 lung 98.3% | NCI-H226 lung 98.1% | NCI-H322M lung 102% | HOP-62 NSCLC 93.6% | NCI-H460 lung 115% | HOP-92 NSCLC 96.3% | NCI-H522 lung 100% | A549/ATCC NSCLC 98.7% | 786-0 renal 106% | COLO 205 colon 105%

CCc1ccc(Nc2ncnc3c2cnn3-c2cccc(Br)c2)cc1
inactive: NCI-H23 lung 96.1% | NCI-H226 lung 85.7% | NCI-H322M lung 105% | HOP-62 NSCLC 84% | NCI-H460 lung 102% | HOP-92 NSCLC 91.8% | NCI-H522 lung 89.1% | A549/ATCC NSCLC 97.2% | 786-0 renal 106% | COLO 205 colon 104%

Oc1c(-c2cc(C(F)(F)F)[nH]n2)cc(Cl)c(OCc2ccc(Cl)cc2)c1-c1ccc(Cl)c(C(F)(F)F)c1
inactive: A549/ATCC NSCLC 11.6%
active: NCI-H23 lung 6% | NCI-H226 lung -13.2% | NCI-H322M lung 8.73% | HOP-62 NSCLC -20.9% | NCI-H460 lung 7.68% | HOP-92 NSCLC -12.1% | NCI-H522 lung -2.6% | 786-0 renal -21.4% | COLO 205 colon -38.8%

Nc1c(C(=O)Nc2cccc(Cl)c2)sc2ncc(Br)cc12
inactive: NCI-H23 lung 79.5% | NCI-H226 lung 83.5% | NCI-H322M lung 59.4% | HOP-62 NSCLC 75.4% | NCI-H460 lung 28.8% | HOP-92 NSCLC 78.5% | NCI-H522 lung 65.2% | A549/ATCC NSCLC 34.6% | 786-0 renal 76.1% | COLO 205 colon 85.1%

O=C1OCC2=C1C(c1cccc(Br)c1)c1cc3c(cc1N2CCO)OCCO3 (configuration not stated)
active: NCI-H226 lung -4.52% | NCI-H460 lung 0.468% | NCI-H522 lung -11.5% | COLO 205 colon -24.5%
inactive: NCI-H23 lung 27.5% | NCI-H322M lung 35% | HOP-62 NSCLC 28.7% | A549/ATCC NSCLC 13.5% | 786-0 renal 21.8%

COc1cccc(NC(=O)c2c(-c3ccccc3)c(-c3ccccc3)n[nH]c2=O)c1
inactive: NCI-H23 lung 101% | NCI-H226 lung 100% | NCI-H322M lung 111% | HOP-62 NSCLC 102% | NCI-H460 lung 98% | HOP-92 NSCLC 112% | NCI-H522 lung 89.2% | A549/ATCC NSCLC 100% | 786-0 renal 97.6% | COLO 205 colon 110%

Cn1nc(C(F)(F)F)cc1-c1cc(Cl)c(OCc2ccc(Cl)cc2)c(-c2ccc(Cl)c(C(F)(F)F)c2)c1O
inactive: A549/ATCC NSCLC 13.2%
active: NCI-H23 lung 4.69% | NCI-H226 lung -13.3% | NCI-H322M lung 9.05% | HOP-62 NSCLC -28.6% | NCI-H460 lung 0.354% | HOP-92 NSCLC -25.8% | NCI-H522 lung 1.3% | 786-0 renal -4.08% | COLO 205 colon -78.6%

Cc1ccc(CSCc2ccc(C(=O)NC3CC3)o2)cc1
inactive: NCI-H23 lung 82% | NCI-H226 lung 105% | NCI-H322M lung 80.8% | HOP-62 NSCLC 109% | NCI-H460 lung 52.2% | HOP-92 NSCLC 75.2% | NCI-H522 lung 43.5% | A549/ATCC NSCLC 45.3% | 786-0 renal 91.6% | COLO 205 colon 63.7%

COC(=O)c1cc2oc(/C=N/NC(=O)c3cc4oc(-c5cccc(C(F)(F)F)c5)cc4[nH]3)cc2n1Cc1ccccc1
inactive: NCI-H23 lung 93.1% | NCI-H226 lung 109% | NCI-H322M lung 88% | NCI-H460 lung 107% | HOP-92 NSCLC 78.1% | NCI-H522 lung 97.4% | A549/ATCC NSCLC 20.6% | COLO 205 colon 118%
active: HOP-62 NSCLC -2.75%

C=CC[C@]1(O)CC[C@H]2[C@@H]3CCc4cc(O)ccc4[C@H]3CC[C@@]21C
inactive: NCI-H23 lung 112% | NCI-H226 lung 98.9% | NCI-H322M lung 97% | HOP-62 NSCLC 104% | NCI-H460 lung 97.8% | HOP-92 NSCLC 115% | NCI-H522 lung 63.9% | A549/ATCC NSCLC 91.3% | 786-0 renal 95.8% | COLO 205 colon 104%

Cc1ccccc1N1C(c2ccccc2)=NNC12C=CC(=O)c1c(O)cccc12 (configuration not stated)
inactive: NCI-H23 lung 31.4% | NCI-H226 lung 87.8% | NCI-H322M lung 99.1% | HOP-62 NSCLC 31.1% | NCI-H460 lung 89.6% | HOP-92 NSCLC 137% | NCI-H522 lung 54.6% | A549/ATCC NSCLC 68.1% | COLO 205 colon 95.7%

Cn1c(=O)c2[nH]c(Cc3ccc4c(c3)OCO4)nc2n(C)c1=O
inactive: NCI-H23 lung 99.8% | NCI-H226 lung 99.4% | NCI-H322M lung 109% | HOP-62 NSCLC 101% | NCI-H460 lung 102% | HOP-92 NSCLC 71.4% | NCI-H522 lung 103% | A549/ATCC NSCLC 97% | 786-0 renal 111% | COLO 205 colon 109%

O=C(NNC(=S)Nc1ccccc1)c1ccc(Nc2ncnc3c2cnn3-c2cccc(Br)c2)cc1
inactive: NCI-H23 lung 99.8% | NCI-H226 lung 94.3% | NCI-H322M lung 95.5% | HOP-62 NSCLC 88% | NCI-H460 lung 112% | HOP-92 NSCLC 93.5% | NCI-H522 lung 88.6% | A549/ATCC NSCLC 112% | 786-0 renal 105% | COLO 205 colon 103%

COc1cccc(OCC(O)CN2CCN(c3ccccc3)CC2)c1 (configuration not stated)
inactive: NCI-H23 lung 106% | NCI-H226 lung 106% | NCI-H322M lung 129% | HOP-62 NSCLC 103% | NCI-H460 lung 114% | HOP-92 NSCLC 129% | NCI-H522 lung 80.3% | A549/ATCC NSCLC 114% | 786-0 renal 104% | COLO 205 colon 138%

CN1CCN(Cc2ccc(NC(=O)c3cccc(C#Cc4cnc(N)c5ncccc45)c3F)cc2C(F)(F)F)CC1
active: NCI-H460 lung -71.8% | NCI-H522 lung -9.1% | 786-0 renal -88.2%
inactive: NCI-H23 lung 61.4% | NCI-H226 lung 19.3% | NCI-H322M lung 46.7% | HOP-62 NSCLC 49.4% | HOP-92 NSCLC 26.5% | A549/ATCC NSCLC 38.2% | COLO 205 colon 42.5%

Nc1nc2ccc([C@@H]3Nc4ccc5[nH]ncc5c4[C@H]4[C@H]5CCC(C5)[C@H]43)cc2s1
inactive: NCI-H23 lung 23.2% | NCI-H226 lung 24.2% | HOP-62 NSCLC 12.2% | HOP-92 NSCLC 74.7% | A549/ATCC NSCLC 25.8% | 786-0 renal 43.9%
active: NCI-H322M lung -13% | NCI-H460 lung -26.8% | NCI-H522 lung -65.7% | COLO 205 colon 6.12%

COc1ccc(C2C=C(c3ccc(Cl)cc3)N=C3SC=CN32)cc1 (configuration not stated)
inactive: NCI-H23 lung 101% | NCI-H226 lung 112% | NCI-H322M lung 133% | HOP-62 NSCLC 108% | NCI-H460 lung 103% | HOP-92 NSCLC 86.4% | NCI-H522 lung 113% | A549/ATCC NSCLC 104% | 786-0 renal 97.8% | COLO 205 colon 109%

CCN(CC)Cc1cc(Nc2nc(NC3CCC(N(C)C)CC3)c3ccccc3n2)ccc1OC (configuration not stated)
inactive: NCI-H23 lung 87.8% | NCI-H226 lung 75.5% | NCI-H322M lung 76.5% | HOP-62 NSCLC 79.4% | NCI-H460 lung 89.7% | HOP-92 NSCLC 25.3% | NCI-H522 lung 44% | A549/ATCC NSCLC 67.8% | 786-0 renal 97.8% | COLO 205 colon 12%

CCCCN(CCCC)CCC(=O)c1ccc(OC)c2ccccc12
inactive: NCI-H23 lung 111% | NCI-H226 lung 95.7% | NCI-H322M lung 104% | HOP-62 NSCLC 101% | NCI-H460 lung 109% | NCI-H522 lung 90.6% | A549/ATCC NSCLC 80.1% | 786-0 renal 65.5% | COLO 205 colon 60.1%
active: HOP-92 NSCLC -13.7%

CC1=C(C(=O)Nc2ccc(F)cc2)C(c2ccc(C)cc2)C2=C(CC(C)(C)CC2=O)N1 (configuration not stated)
inactive: NCI-H23 lung 93.4% | NCI-H226 lung 89.8% | NCI-H322M lung 103% | HOP-62 NSCLC 91.5% | NCI-H460 lung 90.8% | HOP-92 NSCLC 68.4% | NCI-H522 lung 91.2% | A549/ATCC NSCLC 92.4% | 786-0 renal 97.2% | COLO 205 colon 105%
